Test results as given in PubChem BioAssay (Tox21).
Records with an inconclusive call do not appear. Activity calls are given as the source filed them. Unless noted, the call rests on the fitted dose curve; in most records, active means well fitted curve in the direction sought with a large enough effect in the repeat runs; inconclusive means weak or mixed curves; inactive means no such curve, though single readings can be large; an effect the other way counts as inactive or inconclusive.

Experiments:
[1] = qHTS assay to identify small molecule antagonists of the glucocorticoid receptor (GR) signaling pathway - cell viability counter screen (AID 720693); further: nearly all actives have a fitted effect of over 55% in size
[2] = qHTS assay for identifying genotoxic compounds that show differential cytotoxicity against isogenic chicken DT40 cell lines with known DNA damage response pathways - Rev3 mutant cell line (AID 743014); further: nearly all actives have a fitted effect of over 55% in size; further: potency means the concentration at half of the fitted maximal effect
[3] = qHTS assay to identify small molecule antagonists of the androgen receptor (AR) signaling pathway - cell viability counter screen (AID 743033; further: nearly all actives have a fitted effect of over 45% in size)
[4] = qHTS assay to identify small molecule antagonists of the androgen receptor (AR) signaling pathway using the MDA cell line - cell viability counter screen (AID 743041; further: nearly all actives have a fitted effect of over 45% in size)
Outline: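 MDA-kb2 AR-luc human breast carcinoma cells (MMTV-luciferase, AR/GR responsive) were treated with compounds plus R1881 agonist for 16 h at 37 °C. Viability was read as CellTiter-Fluor fluorescence in the same wells as the reporter assay.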

[5] = qHTS assay for identifying genotoxic compounds that show differential cytotoxicity against isogenic chicken DT40 cell lines with known DNA damage response pathways - Rad54/Ku70 mutant cell line (AID 743015); further: nearly all actives have a fitted effect of over 60% in size; further: potency means the concentration at half of the fitted maximal effect
[6] = qHTS assay for identifying genotoxic compounds that show differential cytotoxicity against isogenic chicken DT40 cell lines with known DNA damage response pathways - wild type cell line (AID 743012); further: nearly all actives have a fitted effect of over 60% in size; further: potency means the concentration at half of the fitted maximal effect
Outline: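 Quantitative HTS on parental DT40 cells: 40 h compound treatment at 37 C/5% CO2, with viability then determined by CellTiter-Glo luminescence. Values serve as the DNA repair-proficient reference for differential cytotoxicity.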

[7] = molecular target: Androgen receptor (Homo sapiens) (UniProt P10275); experiment: qHTS assay to identify small molecule antagonists of the androgen receptor (AR) signaling pathway (AID 743035; active means well fitted inhibition curve with a large enough effect in the signal ratio in the repeat runs, not every such curve was filed as active; the % refers to the signal ratio)
Chain of Androgen receptor (Homo sapiens) (P10275 whole entry, looked up): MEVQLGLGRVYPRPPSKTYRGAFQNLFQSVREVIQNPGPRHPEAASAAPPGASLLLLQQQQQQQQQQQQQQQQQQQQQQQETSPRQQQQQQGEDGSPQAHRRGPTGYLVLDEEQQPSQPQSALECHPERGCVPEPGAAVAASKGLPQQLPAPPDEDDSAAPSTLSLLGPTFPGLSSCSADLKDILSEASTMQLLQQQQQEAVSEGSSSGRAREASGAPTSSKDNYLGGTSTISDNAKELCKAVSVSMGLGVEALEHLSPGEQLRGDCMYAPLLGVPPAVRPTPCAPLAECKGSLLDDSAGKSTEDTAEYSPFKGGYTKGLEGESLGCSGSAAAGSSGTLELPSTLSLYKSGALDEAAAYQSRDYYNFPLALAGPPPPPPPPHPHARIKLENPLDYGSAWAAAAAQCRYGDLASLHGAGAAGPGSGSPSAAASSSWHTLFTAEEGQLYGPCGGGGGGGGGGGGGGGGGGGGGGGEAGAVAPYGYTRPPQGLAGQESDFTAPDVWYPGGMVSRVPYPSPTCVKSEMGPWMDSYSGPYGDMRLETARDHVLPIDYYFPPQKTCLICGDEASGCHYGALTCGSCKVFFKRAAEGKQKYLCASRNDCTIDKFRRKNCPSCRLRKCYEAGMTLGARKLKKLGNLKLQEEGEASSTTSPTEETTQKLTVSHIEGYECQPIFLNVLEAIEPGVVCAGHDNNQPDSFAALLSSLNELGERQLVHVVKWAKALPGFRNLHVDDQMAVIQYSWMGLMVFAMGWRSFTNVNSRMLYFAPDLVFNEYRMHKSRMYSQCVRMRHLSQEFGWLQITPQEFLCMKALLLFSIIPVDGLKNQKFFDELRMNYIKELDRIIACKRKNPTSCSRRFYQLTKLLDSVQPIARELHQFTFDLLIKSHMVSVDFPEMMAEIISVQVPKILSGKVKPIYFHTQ
Outline: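 Cell line: GeneBLAzer AR-UAS-bla GripTite (HEK293). Stimulus: R1881 added after compound. Exposure: 16 h, 37C, 5% CO2. Readout: LiveBLAzer B/G FRET fluorescence after 2 h at room temperature.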

[8] = molecular target: Androgen receptor (Homo sapiens) (UniProt P10275); experiment: qHTS assay to identify small molecule agonists of the androgen receptor (AR) signaling pathway (AID 743036; active means well fitted activation curve with a large enough effect in the signal ratio in the repeat runs, with a control signal flat, not every such curve was filed as active; the % refers to the signal ratio)
Outline: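 In this Tox21 qHTS, 2,000 HEK293 AR-bla cells per well were incubated with compounds for 16 h at 37C and 5% CO2. Fluorescence intensity was recorded 2 h after adding LiveBLAzer B/G FRET substrate at room temperature.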

[9] = molecular target: Androgen receptor (Homo sapiens) (UniProt P10275); experiment: qHTS assay to identify small molecule agonists of the androgen receptor (AR) signaling pathway using the MDA cell line (AID 743040; further: nearly all actives have a fitted effect of over 20% in size)
Outline: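 MDA-kb2 breast carcinoma cells stably carrying an MMTV-driven luciferase reporter (AR- and GR-responsive) were seeded and held 5 h at 37C, 0% CO2, then exposed to compounds in DMSO for 16 h. Luminescence was read 30 min after ONE-Glo addition.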

[10] = molecular target: Androgen receptor (Homo sapiens) (UniProt P10275); experiment: qHTS assay to identify small molecule antagonists of the androgen receptor (AR) signaling pathway using the MDA cell line (AID 743042; further: nearly all actives have a fitted effect of over 55% in size)
Outline: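 MDA-kb2 cells (human breast carcinoma, stably carrying an MMTV-luciferase reporter responsive to AR and GR) were plated at 3,000 cells/well and preincubated 5 hr at 37C, then given compound plus R1881 agonist for 16 h. ONE-Glo luminescence was read.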

Measured: Potency

CC1(C)CON(Cc2ccccc2Cl)C1=O
active: [2] 68.6 µM
inactive: [1] | [3] | [4]

ClCC(Cl)(Cl)Cl
inactive: [1] | [2] | [5] | [3] | [4]

CCCCN(CCCCO)N=O
inactive: [1] | [2] | [5] | [3] | [4]

CCN(Cc1ccc(Cl)nc1)/C(=C/[N+](=O)[O-])NC
inactive: [1] | [2] | [5] | [3] | [4]

OC(c1ccc(F)cc1)(c1cncnc1)c1ccccc1Cl (stereo not given)
inactive: [1] | [3] | [4]
active: [2] 30.6 µM | [5] 61.1 µM

O=[N+]([O-])c1ccc(CBr)cc1
inactive: [1] | [2] | [5] | [3] | [4]

CCCSP(=O)(OCC)Oc1ccc(Br)cc1Cl (stereo not given)
active: [2] 33.3 µM | [5] 29.7 µM
inactive: [1] | [3] | [4]

COC(=O)c1ccccc1S(=O)(=O)NC(=O)N(C)c1nc(C)nc(OC)n1
inactive: [1] | [2] | [5] | [3] | [4]

CNCC(=O)c1ccc(O)c(O)c1
inactive: [1] | [2] | [5] | [3] | [4]

O=[N+]([O-])c1cc(Cl)c(Cl)c(Cl)c1
inactive: [1] | [2] | [5] | [3] | [4]

CSc1nc(N=[N+]=[N-])nc(NC(C)C)n1
inactive: [1] | [3] | [4]
active: [2] 61.1 µM

CCSC(=O)N(CC)C1CCCCC1
inactive: [1] | [2] | [5] | [3] | [4]

CCC/C(=N\OCC)C1=C(O)CC(CC(C)SCC)CC1=O (stereo not given)
active: [2] 61.5 µM | [5] 61.5 µM
inactive: [1] | [4]

CCOC(=O)NC(=S)Nc1ccccc1NC(=S)NC(=O)OCC
inactive: [1] | [3] | [4]
active: [2] 30.6 µM | [5] 48.6 µM

CCOP(=S)(OCC)Oc1nc(Cl)n(C(C)C)n1
inactive: [1] | [3] | [4]
active: [2] 68.6 µM

CCCSP(=S)(OCC)Oc1ccc(Cl)cc1Cl (stereo not given)
inactive: [1] | [3] | [4]
active: [5] 61.1 µM

N#CCCC#N
inactive: [6] | [2] | [5] | [3] | [4]

O=[N+]([O-])c1cccc2cccnc12
inactive: [1] | [3] | [4]

CCCCOC(=O)c1ccccc1N
inactive: [1] | [2] | [3] | [4]

ClC(Cl)Br
inactive: [2] | [5] | [3] | [4]

CC(=O)[C@H]1CC[C@H]2[C@@H]3CC[C@H]4C[C@H](O)CC[C@]4(C)[C@H]3C(=O)C[C@]12C
inactive: [1] | [3] | [4]

Cc1ncc2n1-c1ccc(Cl)cc1C(c1ccccc1F)=NC2
inactive: [1] | [2] | [3] | [4]

OC(c1ccccc1)(c1ccccc1)C1CCNCC1
inactive: [1] | [2] | [3] | [4]

Cc1ncc(CNC(=O)N(CCCl)N=O)c(N)n1
inactive: [1] | [5] | [3] | [4]

O=NN1CCCCC1
inactive: [6] | [2] | [5] | [3] | [7] | [8] | [9] | [4] | [10]

COc1cc(OC)nc(NC(=O)NS(=O)(=O)c2ncccc2C(=O)N(C)C)n1
inactive: [6] | [2] | [5] | [3] | [4]

CC(Oc1ccc(Oc2ncc(C(F)(F)F)cc2Cl)cc1)C(=O)O (stereo not given)
inactive: [9]
active: [2] 68.6 µM | [5] 61.1 µM

COC(=O)C(C)Oc1ccc(Oc2ccc(Cl)cc2Cl)cc1 (stereo not given)
active: [5] 68.6 µM
inactive: [1] | [3] | [4]

CC(CCc1ccccc1)NC(C)C(O)c1ccc(O)cc1 (stereo not given)
inactive: [1] | [5] | [4]

COP(=S)(OC)Oc1c(Cl)cc(C)cc1Cl
inactive: [1] | [3] | [4]

Clc1cccc(N2CCNCC2)c1
inactive: [1] | [3] | [4]

CCC(C)(C)c1cc(-n2nc3ccccc3n2)c(O)c(C(C)(C)CC)c1
inactive: [6] | [2] | [5] | [3] | [7] | [8] | [9] | [4] | [10]

O=C(O)C(Br)CBr (stereo not given)
inactive: [1] | [5] | [3] | [4]

[Cl][Sn]([Cl])([Cl])[Cl]
inactive: [6] | [2] | [5] | [3] | [4]

CC(COc1ccc(Oc2ccccc2)cc1)Oc1ccccn1 (stereo not given)
active: [5] 61.1 µM
inactive: [1] | [3] | [8] | [9] | [4] | [10]

OC(Cn1cncn1)(c1ccc(F)cc1)c1ccccc1F (stereo not given)
inactive: [1] | [3] | [4]

O=C(N[C@H]1CN2CCC1CC2)c1cc2ccoc2cn1
inactive: [1] | [3] | [7] | [8] | [9] | [4] | [10]

CCOC(=O)N(C)C(=O)CSP(=S)(OCC)OCC
active: [5] 24.3 µM
inactive: [1] | [4]

CC(C1CC1)C(O)(Cn1cncn1)c1ccc(Cl)cc1 (stereo not given)
inactive: [1] | [3] | [4]

CCCSC(=O)Cl
inactive: [1] | [2] | [3] | [4]

CC1CCCCC1NC(=O)Nc1ccccc1 (stereo not given)
inactive: [1] | [3] | [4]

CC(C=O)Cc1ccc2c(c1)OCO2 (stereo not given)
inactive: [6] | [5] | [3] | [4]

COP(=S)(OC)Oc1ccc(S(N)(=O)=O)cc1
inactive: [1] | [5] | [3] | [4]

CC(C)CC(N(C)C)C1(c2ccc(Cl)cc2)CCC1 (stereo not given)
inactive: [1] | [2] | [3] | [4]

c1coc(-c2nc3ccccc3[nH]2)c1
active: [6] 54.5 µM | [2] 24.3 µM | [5] 54.5 µM
inactive: [4]

CCC1(c2ccccc2)C(=O)N=C(O)NC1=O (stereo not given)
inactive: [1] | [2] | [3] | [4]

CC1(C(=O)Nc2ccc(O)c(Cl)c2Cl)CCCCC1
inactive: [3] | [4]
active: [6] 68.6 µM | [2] 61.1 µM | [5] 61.1 µM

COC(=O)C1=CCCN(C)C1
inactive: [6] | [5] | [3] | [4]

CC(C)(C)OC(=O)c1ncn2c1[C@@H]1CCCN1C(=O)c1c(Br)cccc1-2
inactive: [1] | [3] | [4]

C=CCC1=C(C)[C@@H](OC(=O)[C@@H]2[C@@H](C=C(C)C)C2(C)C)CC1=O
active: [6] 15.4 µM | [2] 24.3 µM | [5] 15.4 µM
inactive: [3]
